Common to all, as to assay: NCI-60 one-dose screen, 48 h (100 = growth as untreated, 0 = no growth, -100 = all killed)
Holding throughout (settings): 10 µM unless noted

Test [1] has as its system SK-MEL-2 melanoma.
Test [2] deals with EKVX NSCLC.
The test system of test [3] is SN12C renal.
Test [4] deals with UO-31 renal.
Test [5] has as its system TK-10 renal.
Test [6] relates to ACHN renal.
For test [7], the system named is CAKI-1 renal.
The subject of test [8] is A498 renal.
In test [9] the test system is CCRF-CEM leukemia.
Test [10] concerns MOLT-4 leukemia.

SMILES strings stand for the structures. This is part of a sample that, as a whole, favours compounds with a hit. Of some 83,000 tested, about 20% had one in any assay.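 For each line, cells grew in 96-well plates with the test compound present at a single concentration for 48 hours.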 Unmarked numbers belong to inactive results. Activity calls are given as the source filed them. Rule for the calls: active = growth percent below 10; inactive = the rest.

In the case of `c1nc2ccc(-c3cc4ccc5[nH]ncc5c4c4c3CCCC4)cc2[nH]1`, the growth was 43% in [1]; 93% in test [2]; 76.4% in test [3]; 92.9% in [4]; 61.7% in [5]; 52.2% in test [6]. For the same compound, the growth in [7] was 54%; in [8] it was 49.9%; in [9] it was 31%; in test [10] it was 33.8%.
With `O=C(N=Nc1c(O)[nH]c2ccccc12)Nc1ccc(F)cc1`, the growth in [1] was 102%; in test [2] it was 94.3%; in [3], 94.6%; in [4] it was 72.8%; in test [5] it was 113%; in [6] it was 92.8%. The growth in test [7] is 81.5%; in test [8], 102%; in [9] it was 95.4%; in test [10], 92.5%.
For `C[C@@H]1O[C@@H](O[C@@H]2C[C@H](c3ccc4c(c3O)C(=O)C3=C(C4=O)[C@@]4(O)C(=O)C[C@](C)(O)C[C@@]4(O)C=C3)O[C@H](C)[C@H]2O)CC[C@@H]1O[C@H]1C[C@@H](O)[C@H](O)[C@@H](C)O1`, the growth is 110% in test [1]; 98% in test [2]; 98.4% in test [3]; 82.8% in test [4]; 97.4% in [5]; 90.8% in test [6]. In addition, the growth in [7] was 93.3%; in test [8] it was 108%; in test [9] it was 90.5%; in test [10] it was 86.6%.
In the case of `COc1ccc(C(=O)c2cc3c(N)c(C(=O)Nc4ccccc4)sc3nc2C)cc1`, the growth is 54.8% in test [1]; 50.4% in test [2]; 32.1% in test [3]; 52.3% in test [4]; 65.2% in test [5]; 42.7% in test [6]. Further, the growth in test [7] is 40%; in [8], -1.62% (active); in test [9], 10.4%; in test [10], 18.3%.
`COc1ccc(C2=NN(C(C)=O)C(c3cn(-c4ccccc4)nc3-c3ccc(Cl)cc3)C2)cc1` (stereo not given): the growth is 63.7% in [1]; 41.3% in test [2]; 32.8% in test [3]; 38.5% in test [4]; 12.1% in [5]; 8.45% (active) in [6]. Also, the growth in test [7] is 28%; in [8], 80.2%; in test [9] it was 24%; in [10], 43.6%.
For `COc1ccc(Cn2cc3c(c2-c2ccccc2)CCc2cnoc2-3)cc1`, the growth is 64.6% in test [1]; 44.1% in test [2]; 37.3% in [3]; 36.5% in test [4]; 91.9% in [5]; 46.6% in [6]. The growth was 34% in [7], 33.3% in test [8], 8.41% (active) in [9] and 25.5% in test [10].
For the compound `COc1cc(/C=C/C(=O)c2ccc(-n3cc(CN4CCN(c5cc6c(cc5F)c(=O)c(C(=O)O)cn6C5CC5)CC4)nn3)cc2)ccc1O`, the growth in test [1] is 93%; in test [2] it was 85%; in [3] it was 37.6%; in test [4] it was 52.6%; in test [5], 84.9%; in [6] it was 77.7%. For the same compound, the growth in test [7] was 52.5%; in test [8], 70.8%; in test [9], 29.9%; in [10], 68.2%.
As to `OCCNCCNC(Cc1ccc(Cl)cc1)c1ccccc1` (stereo not given), the growth in [1] is 86.6%; in test [2], 88.5%; in test [3] it was 92%; in [4], 64.5%; in test [5] it was 80.8%; in test [6], 95.9%. Also, the growth in [7] was 84.3%; in test [8] it was 90.1%; in [9], 85.4%; in test [10] it was 86.4%.
On to `Cc1ccc(-c2csc(NC(=O)c3ccccc3CN3C(=O)c4ccccc4C3=O)n2)cc1`, for which the growth in test [1] was 97.3%; in [2], 93.6%; in [3], 94.5%; in test [4] it was 85.9%; in test [5], 94.4%; in test [6], 108%. Moreover, the growth is 86.6% in test [7], 99.8% in test [8], 102% in test [9] and 93.4% in [10].
On to `O=C1/C(=C\c2ccccn2)c2ccccc2N1c1c(Cl)cccc1Cl`, for which the growth in [1] was 48.8%; in test [2], 27.2%; in [3] it was 18.1%; in test [4], 16.8%; in test [5] it was 52%; in [6] it was 19.6%. The growth in test [7] is -1.37% (active); in [8] it was 21.3%; in [9] it was 8.81% (active); in [10], 3.48% (active).
As for `CCN(CC)CCCN1C(=O)c2c(c(C)c3c(oc4ccc(OC)cc43)c2C)C1=O`, the growth in [1] is 108%; in test [2] it was 105%; in test [3], 100%; in test [4], 64.5%; in test [5], 110%; in [6] it was 42.8%. In addition, the growth is 92.6% in [7], 99.1% in [8], 93.9% in [9] and 96.4% in test [10].
For `CCCn1cnc2c(c1=N)C(c1ccc(F)cc1)c1sc3c(F)cccc3c1O2` (stereo not given), the growth in test [1] was 45.8%; in test [2], 76.5%; in test [3], 58.6%; in test [4], 53.9%; in test [5], 80.3%; in test [6], 56.8%. For the same compound, the growth in test [7] was 30.6%; in [8], 51.1%; in [9], 20.4%; in [10], 43.8%.

Source of the values: PubChem BioAssay (NCI).
